Compounds without any hit were thinned out: in the full panel of roughly 83,000, 20% have a hit.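 Interpretation: 100, growth as untreated; towards 0, rising growth inhibition; 0, no net growth; 0 to -100, cell death. Compounds scoring below 10 were considered active.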 Values without a mark were called inactive. The source made the active and inactive calls.

Common to all, as to experiment: NCI-60 one-dose screen, 48 h (100 = growth as untreated, 0 = no growth, -100 = all killed)
One test deals with NCI-H23 lung. The following applies: 10 µM unless noted.
The test system of the next test is NCI-H226 lung. The following applies: 10 µM unless noted.
Another test has as its system NCI-H322M lung. To be noted: 10 µM unless noted.
The subject of the next test is HOP-62 NSCLC. The following applies: 10 µM unless noted.
A further test concerns NCI-H460 lung. To be noted: 10 µM unless noted.
For a further test, the system named is HOP-92 NSCLC. The following applies: 10 µM.
For the next test, the system named is NCI-H522 lung. To be noted: 10 µM unless noted.
The test system of the next test is A549/ATCC NSCLC. To be noted: 10 µM unless noted.
Another test concerns 786-0 renal. To be noted: 10 µM unless noted.
For a further test, the system named is COLO 205 colon. The following applies: 10 µM unless noted.
The test system of another test is DU-145 prostate. The following applies: 10 µM unless noted.
Another test relates to K-562 leukemia. To be noted: 10 µM unless noted.
The test system of another test is MALME-3M melanoma. To be noted: 10 µM unless noted.
The next test relates to MDA-MB-231 breast. The following applies: 10 µM unless noted.
The test system of a further test is SF-268 CNS. The following applies: 10 µM unless noted.
A further test concerns SF-295 CNS. The following applies: 10 µM unless noted.
The subject of the next test is SF-539 CNS. The following applies: 10 µM unless noted.
The test system of another test is UACC-257 melanoma. The following applies: 10 µM unless noted.

`Oc1cccc2ccc(-c3nnc(SCc4ccc(O)c5ncccc45)n3-c3ccccc3)nc12`: the growth in the test with NCI-H23 lung was 20.5%; in the test on NCI-H226 lung it was 39.5%; in the test with NCI-H322M lung, 20.9%; with HOP-62 NSCLC, 16.5%; in the test on NCI-H460 lung it was 2.48% (active); with HOP-92 NSCLC it was -0.323% (active). For the same compound, the growth with NCI-H522 lung is 13.5%; in the test with A549/ATCC NSCLC, 15.4%; in the test with 786-0 renal it was 25.9%; in the test on COLO 205 colon, 53.9%; in the test with DU-145 prostate, 25.2%; with K-562 leukemia, 12.4%. In addition, the growth is -3.5% (active) in the test with MALME-3M melanoma; 29.7% with MDA-MB-231 breast; 22.8% in the test with SF-268 CNS; 2.95% (active) in the test on SF-295 CNS; 4.73% (active) in the test on SF-539 CNS; -2.75% (active) with UACC-257 melanoma.

As to `CCOC(=O)C1=NNC(c2ccc(Cl)cc2)C1C(=O)N1C(=S)NC(=O)C1CC(C)C` (centres undefined), the growth in the test with NCI-H23 lung is 99.3%; in the test with NCI-H226 lung, 92%; with NCI-H322M lung, 94.7%; in the test on HOP-62 NSCLC, 92.8%; in the test on NCI-H460 lung, 105%; with HOP-92 NSCLC, 90.2%. Also, the growth in the test with NCI-H522 lung is 88.4%; in the test on A549/ATCC NSCLC it was 110%; with 786-0 renal, 108%; with COLO 205 colon, 109%; with DU-145 prostate, 107%; in the test with K-562 leukemia, 98.4%. In addition, the growth in the test with MALME-3M melanoma was 104%; in the test with MDA-MB-231 breast it was 86.2%; with SF-268 CNS it was 98.3%; with SF-295 CNS, 106%; with SF-539 CNS, 104%; in the test with UACC-257 melanoma, 116%.

On to `Cc1ccc(-c2nnc(SCc3ccc(O)c4ncccc34)o2)cc1`, for which the growth in the test with NCI-H23 lung was 27.9%; with NCI-H226 lung, 45.2%; in the test on NCI-H322M lung, 26.3%; in the test with HOP-62 NSCLC, 19.7%; in the test on NCI-H460 lung, 2.77% (active); with HOP-92 NSCLC, 10.4%. In addition, the growth in the test with NCI-H522 lung was 26.6%; in the test on A549/ATCC NSCLC it was 24.7%; with 786-0 renal, 24.5%; in the test with COLO 205 colon it was 88.2%; in the test with DU-145 prostate, 28.7%; in the test on K-562 leukemia it was 11.3%. Besides, the growth in the test with MALME-3M melanoma was 1.77% (active); in the test with MDA-MB-231 breast, 41.7%; with SF-268 CNS, 21.2%; with SF-295 CNS it was 5.77% (active); in the test with SF-539 CNS, 14.9%; in the test with UACC-257 melanoma it was 9.75% (active).

As to `NC(N)=Nc1ccc(Oc2cccc(NC(N)=Nc3ccc(I)cc3F)c2)cc1`, the growth is 77.4% in the test on NCI-H23 lung; 88.2% in the test with NCI-H226 lung; 80.4% with NCI-H322M lung; 76.4% in the test on HOP-62 NSCLC; 65.9% in the test with NCI-H460 lung; 39% in the test on HOP-92 NSCLC. The growth is 66.8% with NCI-H522 lung; 68.7% with A549/ATCC NSCLC; 86.4% in the test with 786-0 renal; 48.9% in the test with COLO 205 colon; 97.6% with DU-145 prostate; 69.9% with K-562 leukemia. For the same compound, the growth in the test on MALME-3M melanoma is 83%; in the test with MDA-MB-231 breast, 83.6%; in the test with SF-268 CNS it was 36.4%; in the test on SF-295 CNS, 77.3%; with SF-539 CNS it was 62.6%; with UACC-257 melanoma it was 86.4%.

As for `CCCCCc1ccc(S(=O)(=O)Nc2cccc(-c3csc(NC(=O)CNCCN(C)C)n3)c2)cc1`, the growth was 94.6% in the test with NCI-H23 lung; 87.5% in the test with NCI-H226 lung; 90.4% in the test on NCI-H322M lung; 98.8% in the test with HOP-62 NSCLC; 51.9% in the test with NCI-H460 lung; 53% in the test on HOP-92 NSCLC. Moreover, the growth was 91% in the test with NCI-H522 lung; 84.8% in the test with A549/ATCC NSCLC; 61.6% with 786-0 renal; 74.6% in the test with COLO 205 colon; 84.8% in the test with DU-145 prostate; 9.48% (active) in the test on K-562 leukemia. Besides, the growth with MALME-3M melanoma is 74%; with MDA-MB-231 breast, 93.5%; in the test on SF-268 CNS, 78.6%; with SF-295 CNS it was 95.5%; in the test on SF-539 CNS it was 91.1%; in the test on UACC-257 melanoma, 96.1%.

With `CCCCCc1ccc(S(=O)(=O)Nc2cc(-c3csc(NC(=O)CN4CCN(CCO)CC4)n3)ccc2OC)cc1`, the growth in the test with NCI-H23 lung was 71.3%; in the test with NCI-H226 lung, 82.9%; in the test with NCI-H322M lung, 52.3%; in the test with HOP-62 NSCLC it was 78.7%; in the test with NCI-H460 lung, -14% (active); with HOP-92 NSCLC it was 46.8%. The growth with NCI-H522 lung is 45.7%; in the test on A549/ATCC NSCLC it was 43.4%; with 786-0 renal, -51.5% (active); in the test with COLO 205 colon, -21.4% (active); in the test on DU-145 prostate, 49.1%; in the test on K-562 leukemia, 2.84% (active). Moreover, the growth was -80.9% (active) in the test with MALME-3M melanoma; 12.6% with MDA-MB-231 breast; 59.8% in the test on SF-268 CNS; -23.1% (active) in the test on SF-295 CNS; -69.2% (active) in the test on SF-539 CNS; -31.4% (active) in the test on UACC-257 melanoma.

With `CN(C)CCNC(=O)c1ccc(-c2nc3ccc4[nH]ncc4c3c3c2CCC3)cc1`, the growth with NCI-H23 lung was -15.2% (active); in the test with NCI-H226 lung, 10.8%; in the test on NCI-H322M lung, 6.34% (active); in the test on HOP-62 NSCLC it was 5.66% (active); in the test on NCI-H460 lung, 1.65% (active); with HOP-92 NSCLC, -29.8% (active). For the same compound, the growth is -40.6% (active) with NCI-H522 lung; 7.96% (active) with A549/ATCC NSCLC; 12% in the test on 786-0 renal; -11.6% (active) with COLO 205 colon; 5.47% (active) in the test on DU-145 prostate; 11.3% in the test on K-562 leukemia. Also, the growth is -0.0162% (active) with MALME-3M melanoma; -2.41% (active) with MDA-MB-231 breast; -8.73% (active) in the test on SF-268 CNS; 2.24% (active) in the test on SF-295 CNS; -31.2% (active) in the test with SF-539 CNS; 47.7% in the test with UACC-257 melanoma.

Take `COC(=O)C1(C)CCC[C@]2(C)[C@H]3C[C@H]4C(C(C)C)=C[C@]3(CC[C@@H]12)[C@H]1[C@@H]4[C@@H](OC(=O)c2ccco2)CC[C@@H]1OC(=O)c1ccco1` (some centres undefined): the growth in the test on NCI-H23 lung is 104%; in the test on NCI-H226 lung it was 103%; in the test on NCI-H322M lung, 106%; in the test on HOP-62 NSCLC, 96.9%; in the test on NCI-H460 lung, 117%; in the test on HOP-92 NSCLC, 102%. The growth with NCI-H522 lung was 99.6%; in the test with A549/ATCC NSCLC, 102%; with 786-0 renal it was 94.3%; in the test with COLO 205 colon, 115%; in the test with DU-145 prostate it was 113%; in the test with K-562 leukemia, 104%. Also, the growth in the test with MALME-3M melanoma is 108%; in the test on MDA-MB-231 breast, 101%; in the test with SF-268 CNS, 108%; in the test with SF-295 CNS, 98.3%; in the test with SF-539 CNS it was 103%; with UACC-257 melanoma, 110%.

Values taken from PubChem BioAssay (NCI).
